± gives the standard deviation.
Key:
[1] = tested on: MILI (PIWIL2) piRISC loaded with L1MC piRNA (26 nt); assay: pre-steady-state target cleavage rate (min^-1); guide: L1MC piRNA 5'p-UAACUAAAUACUAUGCAAGCUGUAGG; higher = faster piRNA-guided slicing of the target;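 also: 1 nM active piRISC with 0.1 nM target library at 33 °C single turnover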
Outline: (§1)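 Cleave-'n-Seq measured uncleaved targets by sequencing after a transcribed, DNA-blocked target RNA library […] was mixed with 1 nM active affinity-purified piRISC holding one synthetic guide, with or without 500 nM GTSF1 partner protein, at 33 °C in HEPES–potassium acetate buffer for 0–8 or 0–960 min. Counts were normalised to depth and to weakly complementary targets, three trials were pooled, and k3 was capped at 0.0001 min^-1. A burst-and-steady-state fit gave the pre-steady-state cleavage rate.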

[2] = tested on: EfPiwi piRISC loaded with L1MC piRNA (26 nt); assay: pre-steady-state target cleavage rate (min^-1); auxiliary factor: 500 nM Ephydatia muelleri Gtsf1; guide: L1MC piRNA 5'p-UAACUAAAUACUAUGCAAGCUGUAGG; MIWI and MILI are mouse PIWI proteins and EfPiwi is from a freshwater sponge; tags in brackets are library labels; higher = faster piRNA-guided slicing of the target
Outline: as §1

[3] = auxiliary factor: 500 nM mouse GTSF1
[4] = auxiliary factor: none (no GTSF1)

UCCUGGUACAGCUUGCAUAGUAUUUUCUAA
pre-steady-state target cleavage rate [1, 3]: 0.0489 ± 0.017 | pre-steady-state target cleavage rate [1, 4]: 0.00383 ± 0.0034 | pre-steady-state target cleavage rate [2]: 0.0055 ± 0.0029

UCCUGGAUGUCGUUCGCAUAGUAUUUAGUUA
pre-steady-state target cleavage rate [1, 3]: 0.101 ± 0.013 | pre-steady-state target cleavage rate [1, 4]: 0.00567 ± 0.0028 | pre-steady-state target cleavage rate [2]: 0.00486 ± 0.0031

UCCUGGAUGUGCUCGCAUAGUAUUUAGUUA
pre-steady-state target cleavage rate [1, 3]: 0.155 ± 0.018 | pre-steady-state target cleavage rate [1, 4]: 0.00981 ± 0.0026 | pre-steady-state target cleavage rate [2]: 0.00512 ± 0.0021

UCCUGCUACAGCUUGUCAUAGUAUUUAGUUA
pre-steady-state target cleavage rate [1, 3]: 0.211 ± 0.021 | pre-steady-state target cleavage rate [1, 4]: 0.00341 ± 0.0028 | pre-steady-state target cleavage rate [2]: 0.0131 ± 0.0037

UCCUGGAUGUGCUUGCAUAGUAUUUAGUUG [g2:g20:cont:t1G]
pre-steady-state target cleavage rate [1, 3]: 0.179 ± 0.022 | pre-steady-state target cleavage rate [1, 4]: 0.00877 ± 0.0027 | pre-steady-state target cleavage rate [2]: 0.00803 ± 0.0029

UCCUGCUACAGGAUGCAUAGUAUUUAGUAA
pre-steady-state target cleavage rate [1, 3]: 0.301 ± 0.044 | pre-steady-state target cleavage rate [1, 4]: 0.00446 ± 0.0019 | pre-steady-state target cleavage rate [2]: 0.00317 ± 0.0021

UCCUGGUACAGCUAGCUUAGUAUUUAGUUA
pre-steady-state target cleavage rate [1, 3]: 0.248 ± 0.023 | pre-steady-state target cleavage rate [1, 4]: 0.00768 ± 0.0025 | pre-steady-state target cleavage rate [2]: 0.00544 ± 0.0027

UCCUCCUACAGCCUGCAUAGUAUUUAGUUA
pre-steady-state target cleavage rate [1, 3]: 0.287 ± 0.018 | pre-steady-state target cleavage rate [1, 4]: 0.0111 ± 0.0024 | pre-steady-state target cleavage rate [2]: 0.0698 ± 0.018

UCCUCCUACAGGUUGCAUAGUUUUUAGUUA
pre-steady-state target cleavage rate [1, 3]: 0.0349 ± 0.0064 | pre-steady-state target cleavage rate [1, 4]: 0.00478 ± 0.0018 | pre-steady-state target cleavage rate [2]: 0.00915 ± 0.0022

UCCUCCUACAGCUUGCAUAGUAUAUAGUUA
pre-steady-state target cleavage rate [1, 3]: 0.242 ± 0.026 | pre-steady-state target cleavage rate [1, 4]: 0.00534 ± 0.0019 | pre-steady-state target cleavage rate [2]: 0.00814 ± 0.0038

UCCUGGUCACAGCUUGCAUAGUAUUUAGUUA
pre-steady-state target cleavage rate [1, 3]: 0.239 ± 0.018 | pre-steady-state target cleavage rate [1, 4]: 0.0126 ± 0.0051 | pre-steady-state target cleavage rate [2]: 0.00857 ± 0.0072

UCCUGGAUGAGCUUGCACAGUAUUUAGUUA
pre-steady-state target cleavage rate [1, 3]: 0.172 ± 0.014 | pre-steady-state target cleavage rate [1, 4]: 0.00869 ± 0.0031 | pre-steady-state target cleavage rate [2]: 0.0152 ± 0.0046

UCCUGGAUGAGCUUGCAUUGUAAUUAGUUA
pre-steady-state target cleavage rate [1, 3]: 0.0683 ± 0.013 | pre-steady-state target cleavage rate [1, 4]: 0.0035 ± 0.0031 | pre-steady-state target cleavage rate [2]: 0.00306 ± 0.0025

UCCUGGAUGUGCUUGUAUAGUAUUUAGUUA
pre-steady-state target cleavage rate [1, 3]: 0.142 ± 0.017 | pre-steady-state target cleavage rate [1, 4]: 0.0136 ± 0.004 | pre-steady-state target cleavage rate [2]: 0.0218 ± 0.0071

UCCUGGAUGUCCUUGCAUAGUAUCUAGUUA
pre-steady-state target cleavage rate [1, 3]: 0.12 ± 0.024 | pre-steady-state target cleavage rate [1, 4]: 0.00287 ± 0.0025 | pre-steady-state target cleavage rate [2]: 0.00775 ± 0.0043

UCCUGGAUCAGCUUAGCAUAGUAUUUAGUUA
pre-steady-state target cleavage rate [1, 3]: 0.232 ± 0.018 | pre-steady-state target cleavage rate [1, 4]: 0.00685 ± 0.0027 | pre-steady-state target cleavage rate [2]: 0.0874 ± 0.019

UCCUGGAUCAGCUUGCAUAGUAUUUAGUA
pre-steady-state target cleavage rate [1, 3]: 0.263 ± 0.019 | pre-steady-state target cleavage rate [1, 4]: 0.00426 ± 0.0027 | pre-steady-state target cleavage rate [2]: 0.00808 ± 0.0034

UCCUGGUACAGGUAGCAUAGUAUUUAGUUA
pre-steady-state target cleavage rate [1, 3]: 0.21 ± 0.021 | pre-steady-state target cleavage rate [1, 4]: 0.00976 ± 0.0036 | pre-steady-state target cleavage rate [2]: 0.00853 ± 0.0036

UCCUGCAUGAGCUUGCAUAGUAUUUAGUUA
pre-steady-state target cleavage rate [1, 3]: 0.265 ± 0.019 | pre-steady-state target cleavage rate [1, 4]: 0.01 ± 0.0025 | pre-steady-state target cleavage rate [2]: 0.0163 ± 0.0047

From the supplement of paper PMC10338343
